For orientation: AC50 means the midpoint of the concentration-response curve, whichever way the signal moves.

Activity calls are given as the source filed them. Rule for the calls: active = hit-call score of the fitted dose curve at least 0.9, where 1 is the maximum; inactive = score below 0.9.

Sequence of Transcription factor E2F1 (Homo sapiens) (Q01094 whole entry, looked up): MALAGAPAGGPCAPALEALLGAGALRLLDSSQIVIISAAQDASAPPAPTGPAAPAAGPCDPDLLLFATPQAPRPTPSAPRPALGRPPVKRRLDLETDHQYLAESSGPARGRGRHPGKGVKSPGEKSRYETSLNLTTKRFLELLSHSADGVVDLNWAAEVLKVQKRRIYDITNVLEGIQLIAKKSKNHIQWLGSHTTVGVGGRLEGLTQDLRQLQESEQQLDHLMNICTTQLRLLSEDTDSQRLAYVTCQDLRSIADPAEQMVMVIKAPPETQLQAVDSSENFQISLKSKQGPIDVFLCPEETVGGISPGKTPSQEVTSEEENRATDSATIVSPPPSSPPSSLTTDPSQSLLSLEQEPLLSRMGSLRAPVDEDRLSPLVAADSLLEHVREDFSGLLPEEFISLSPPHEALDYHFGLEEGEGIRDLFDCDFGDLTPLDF

In the experiment the target is Transcription factor E2F1 (Homo sapiens) (UniProt Q01094). Briefly: ATG_E2F_CIS: Attagene CIS-FACTORIAL HepG2 Assay for human E2F Transcription Factor 1 (AID 2282935). The note with it: HepG2 Attagene cis-reporter, E2F reporter RNA transcripts; actives raise or lower the signal. As to the method:
ATG_CIS is a cell-based, multiplexed-readout assay that uses HepG2, a human liver cell line, with measurements taken at 24 hours after chemical dosing in a 24-well plate.ATG_E2F_CIS is one of 52 assay component(s) measured or calculated from the ATG_CIS assay. It is designed to make measurements of mRNA induction, a form of inducible reporter, as detected with fluorescence intensity signals by Reverse transcription polymerase chain reaction (RT-PCR) and Capillary electrophoresis technology.Data from the assay component ATG_E2F_CIS was analyzed into 1 assay endpoint. This assay endpoint, ATG_E2F_CIS, was analyzed with bidirectional fitting relative to DMSO as the negative control and baseline of activity. Using a type of inducible reporter, measures of mRNA for gain or loss-of-signal activity can be used to understand the reporter gene at the transcription factor-level as they relate to the gene E2F1. Furthermore, this assay endpoint can be referred to as a primary readout, because this assay has produced multiple assay endpoints where this one serves a reporter gene function. To generalize the intended target to other relatable targets, this assay endpoint is annotated to the dna binding intended target family, where the subfamily is E2F transcription factor.
Human liver HepG2 cells are transiently transfected with multiple reporter transcription units (MRTUs) in 6-well plates using FuGene 6 reagent (Roche; 3 ml FuGene/1 mg DNA). The MRTU constructs are regulated by a cis-regulating element (promoter). […] A major difference between the CIS and TRANS system is that in CIS activities of endogenous TFs are measured, whereas the TRANS assay evaluates changes in activities of exogenous, chimeric NR-Gal4 proteins. […] At the end of 24 hour incubation, total RNA was isolated using TriZol reagent (Invitrogen). The isolated RNA is then reverse-transcribed using oligo(dT) primer and Mo-MLV reverse transcriptase (Invitrogen) with DNAse I (Ambion) treatment for 30 min. The one-tenth of the produced cDNA was amplified by PCR using Taq DNA polymerase (Invitrogen) and two reporter sequence-specific primers. The PCR products were fluorescently labeled by primer extension with 6-arboxyfluorescein (6-FAM) 5'-labeled reporter sequence-specific primer (2 min at 95 C, 20 s at 68 C and 10 min at 72 C) and these products were digested with 5U of HpaI (New England Biolabs) for 2h at 37 C. The fragments were purified using Qiaquick PCR columns (Qiagen), analyzed on an ABI 3130xL genetic analyzer (Applied Biosystems) with peak positions identified by using a set of X-rhodamine (ROX)-labeled MapMarker1000 molecular weight standards (BioVentures). The raw capillary electrophoresis data was processed using Attagraph software (Attagene).
`CC(C)COC(=O)c1ccccc1C(=O)OCC(C)C`: the result was inactive.
As to `CCNS(=O)(=O)C(F)(F)C(F)(F)C(F)(F)C(F)(F)C(F)(F)C(F)(F)C(F)(F)C(F)(F)F`, the call was inactive.
With `C=CCc1ccc2c(c1)OCO2`, the call was inactive.
Still for that read-out and setting: the same measure for `Cc1ccc(N)cc1`: “inactive”; for `O=[N+]([O-])C(Br)(CO)CO`: “inactive”.
As for `O=[N+]([O-])c1ccc(Oc2ccc(Cl)cc2Cl)cc1`, the outcome was inactive.
In the case of `c1ccc(NNc2ccccc2)cc1`, the compound was classed as inactive.
Regarding `CNC(=O)Oc1cccc2c1OC(C)(C)C2`, the call was inactive.
Regarding `[As]#[In]`, the result was inactive.
In the case of `Nc1ccc(Cc2ccc(N)cc2)cc1`, the compound was classed as inactive.
In the case of `OCCCl`, the call was inactive.
Turning to `Clc1ccc(Cl)c(Cl)c1`, the result was inactive.
The same measure, in the same setting: the same measure for `CN(C)c1ccccc1`: “inactive”; for `COP(=S)(OC)SCN1C(=O)c2ccccc2C1=O`: “inactive”.
For the compound `CC(C)(C)OOC(=O)c1ccccc1`, the concentration at half-maximal activity (AC50) was 158 µM (active).
With `O=P(OCCCl)(OCCCl)OCCCl`, the compound was called inactive.
Take `N#CC(Br)(Br)C(N)=O`: the compound was classed as inactive.
With `[O-][Cl+]O`, the compound was classed as inactive.
In the case of `[Cl-].[Cl-].[Hg+2]`, the outcome was inactive.
The same measure, in the same setting: the same measure for `Oc1ccccc1Cl`: “inactive”; for `CO[C@@H]1[C@H](OC(=O)NC(=O)CCl)CC[C@]2(CO2)[C@H]1[C@@]1(C)O[C@@H]1CC=C(C)C`: “inactive”; for `Cc1cccc(N)c1N`: “inactive”.
As for `CC(C)(O)c1cnn2c(-c3ccc(F)c(-c4c(F)cccc4C#N)c3)cnc2n1`, the compound was called inactive.
In the case of `O=C(O)C1C2CCC(O2)C1C(=O)O` (stereo not given), the call was inactive.
Turning to `Brc1ccc(Oc2ccccc2)cc1`, the outcome was inactive.
For `CC(C)N(Cc1ccccc1)C(=O)C(C)(C)C`, the compound was called inactive.
For the compound `O=C(N[C@H](c1ccccc1)[C@@H]1CN2CCC1CC2)c1c(Cl)ccc(C(F)(F)F)c1Cl`, the result was inactive.
Regarding `CCCSC(=O)N(CCC)CCC`, the outcome was inactive.
On to `COc1cc(C=O)cc2c1[C@H](COC(N)=O)[C@]1(OC(C)=O)ON2C[C@H]2[C@@H]1N2C(C)=O`, for which the half-maximal activity concentration (AC50) is 61.5 µM (active).
Regarding `OCCOCCO`, the call was inactive.
As for `CCCCCCCCOC(=O)c1ccc(C(=O)OCCCCCCCC)c(C(=O)OCCCCCCCC)c1`, the compound was classed as inactive.
Still for that read-out and setting: the same measure for `Clc1ccc(C(c2ccc(Cl)cc2)C(Cl)Cl)cc1`: “inactive”; for `ClCCOCCCl`: “inactive”.
As for `Cc1cc(N=Nc2ccccc2C)ccc1N`, the compound was classed as inactive.
On to `c1ccc(N=Nc2ccccc2)cc1`, for which the compound was classed as inactive.
On to `CN(C)C(=O)Nc1ccc(Cl)cc1`, for which the result was inactive.
Turning to `c1ccc2c(c1)-c1cccc3cccc-2c13`, the outcome was inactive.
In the case of `COC(=O)c1ccccc1N`, the call was inactive.
For `ClC1=C(Cl)[C@]2(Cl)[C@H]3[C@H]([C@@H]4C=C[C@H]3C4)[C@@]1(Cl)C2(Cl)Cl`, the call was inactive.
Regarding `Oc1ccc2ccc3cccc4ccc1c2c34`, the compound was classed as inactive.

The record behind these values is PubChem BioAssay (EPA / NIEHS).
